Measurements reported in the supplement of paper PMC6897291.

What was measured:
[1] = test system: U-2932; experiment: growth inhibition by drug alone (1 - RLU/untreated control) (fraction); higher = stronger inhibition; conditions: 177Lu-lilotomab satetraxetan 0 ug/ml
Procedure, shortened: (§1)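 RIVA or U-2932 cells, untreated or pretreated 18 h with a radiolabelled anti-CD37 antibody conjugate (~600 MBq/mg; 0.5 µg/ml RIVA, 1 µg/ml U-2932), were washed and seeded at 3,000 cells/well on plates pre-printed with the Selleck Cambridge Cancer Compound library. Doses were 10/100 nM (RIVA) or 10/1,000 nM (U-2932). RealTime-Glo luminescence was read daily from day 3 after 1 h at 37°C. Growth inhibition is 1 − RLU/mean of 48 untreated no-drug wells per plate.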

[2] = test system: RIVA; experiment: as above; conditions: 177Lu-lilotomab satetraxetan 0 ug/ml
Procedure, shortened: as §1

[3] = test system: U-2932; experiment: growth inhibition by drug plus 177Lu-lilotomab satetraxetan (1 - RLU/untreated control) (fraction); higher = stronger inhibition; conditions: 177Lu-lilotomab satetraxetan 1 ug/ml
Procedure, shortened: as §1

[4] = test system: RIVA; experiment: as above; conditions: 177Lu-lilotomab satetraxetan 0.5 ug/ml
Procedure, shortened: as §1

SMILES | growth inhibition by drug alone ([1]; 10 nM, time (day): 3) | growth inhibition by drug alone ([1]; 10 nM, time (day): 4) | growth inhibition by drug alone ([1]; 10 nM, time (day): 5) | growth inhibition by drug alone ([1]; 10 nM, time (day): 6) | growth inhibition by drug alone ([1]; 1000 nM, time (day): 3) | growth inhibition by drug alone ([1]; 1000 nM, time (day): 4) | growth inhibition by drug alone ([1]; 1000 nM, time (day): 5) | growth inhibition by drug alone ([1]; 1000 nM, time (day): 6) | growth inhibition by drug alone ([2]; 10 nM, time (day): 3) | growth inhibition by drug alone ([2]; 10 nM, time (day): 4) | growth inhibition by drug alone ([2]; 10 nM, time (day): 5) | growth inhibition by drug alone ([2]; 10 nM, time (day): 6) | growth inhibition by drug alone ([2]; 100 nM, time (day): 3) | growth inhibition by drug alone ([2]; 100 nM, time (day): 4) | growth inhibition by drug alone ([2]; 100 nM, time (day): 5) | growth inhibition by drug alone ([2]; 100 nM, time (day): 6) | growth inhibition by drug plus 177Lu-lilotomab satetraxetan ([3]; 10 nM, time (day): 3) | growth inhibition by drug plus 177Lu-lilotomab satetraxetan ([3]; 10 nM, time (day): 4) | growth inhibition by drug plus 177Lu-lilotomab satetraxetan ([3]; 10 nM, time (day): 5) | growth inhibition by drug plus 177Lu-lilotomab satetraxetan ([3]; 10 nM, time (day): 6) | growth inhibition by drug plus 177Lu-lilotomab satetraxetan ([3]; 1000 nM, time (day): 3) | growth inhibition by drug plus 177Lu-lilotomab satetraxetan ([3]; 1000 nM, time (day): 4) | growth inhibition by drug plus 177Lu-lilotomab satetraxetan ([3]; 1000 nM, time (day): 5) | growth inhibition by drug plus 177Lu-lilotomab satetraxetan ([3]; 1000 nM, time (day): 6) | growth inhibition by drug plus 177Lu-lilotomab satetraxetan ([4]; 10 nM, time (day): 3) | growth inhibition by drug plus 177Lu-lilotomab satetraxetan ([4]; 10 nM, time (day): 4) | growth inhibition by drug plus 177Lu-lilotomab satetraxetan ([4]; 10 nM, time (day): 5) | growth inhibition by drug plus 177Lu-lilotomab satetraxetan ([4]; 10 nM, time (day): 6) | growth inhibition by drug plus 177Lu-lilotomab satetraxetan ([4]; 100 nM, time (day): 3) | growth inhibition by drug plus 177Lu-lilotomab satetraxetan ([4]; 100 nM, time (day): 4) | growth inhibition by drug plus 177Lu-lilotomab satetraxetan ([4]; 100 nM, time (day): 5) | growth inhibition by drug plus 177Lu-lilotomab satetraxetan ([4]; 100 nM, time (day): 6)
COc1nc(-c2ccc3c(c2)OCO3)n(-c2ccc(NC(=O)CSc3ccccc3)cc2)n1 [SecinH3] | -0.0611 | -0.0455 | -0.0236 | 0.124 | -0.143 | -0.0966 | -0.134 | -0.195 | -0.242 | -0.224 | -0.27 | -0.428 | -0.311 | -0.358 | -0.334 | -0.394 | -0.0793 | -0.0496 | -0.0101 | 0.122 | -0.197 | -0.087 | -0.0724 | -0.0297 | 0.275 | 0.448 | 0.482 | 0.494 | 0.323 | 0.424 | 0.437 | 0.419
COc1cc(Nc2ncc(F)c(Nc3ccc4c(n3)NC(=O)C(C)(C)O4)n2)cc(OC)c1OC [R406(free base)] | 0.0274 | -0.00454 | -0.0695 | -0.162 | 0.0655 | 0.0291 | -0.0439 | 0.00754 | 0.0167 | -0.0293 | -0.017 | -0.0464 | -0.368 | -0.333 | -0.353 | -0.462 | -0.0151 | 0.0369 | 0.0816 | 0.0813 | 0.069 | 0.0868 | 0.096 | 0.227 | 0.577 | 0.592 | 0.602 | 0.605 | 0.471 | 0.564 | 0.581 | 0.575
CC1=C(/C=C/C(C)=C/C=C/C(C)=C/C(=O)Nc2ccc(O)cc2)C(C)(C)CCC1 [Fenretinide] | 0.0635 | 0.0202 | -0.0163 | -0.136 | 0.757 | 0.403 | 0.216 | 0.00716 | -0.0432 | -0.0451 | -0.13 | -0.456 | -0.388 | -0.302 | -0.337 | -0.461 | 0.0221 | 0.0894 | 0.138 | 0.148 | 0.704 | 0.374 | 0.313 | 0.295 | 0.515 | 0.573 | 0.583 | 0.583 | 0.435 | 0.504 | 0.521 | 0.541
Cc1ccc(C(=O)N(CCCN)[C@@H](c2oc3cc(Cl)ccc3c(=O)c2Cc2ccccc2)C(C)C)cc1 | 0.962 | 0.968 | 0.974 | 0.977 | 0.962 | 0.97 | 0.976 | 0.98 | 0.945 | 0.955 | 0.965 | 0.967 | 0.918 | 0.938 | 0.95 | 0.957 | 0.964 | 0.974 | 0.981 | 0.984 | 0.968 | 0.976 | 0.982 | 0.985 | 0.963 | 0.976 | 0.981 | 0.985 | 0.953 | 0.973 | 0.979 | 0.981
COc1ccc(C2CC(c3ccccc3)=NN2c2ccc(S(N)(=O)=O)cc2)cc1 (centres undefined) | 0.0454 | 0.0281 | -0.0412 | -0.122 | -0.0544 | 0.00397 | -0.0999 | -0.129 | -0.0673 | -0.122 | -0.182 | -0.683 | -0.196 | -0.182 | -0.21 | -0.396 | 0.0153 | 0.0306 | 0.0246 | 0.0751 | -0.0784 | 0.0449 | -0.00789 | 0.0654 | 0.344 | 0.49 | 0.534 | 0.554 | 0.412 | 0.495 | 0.491 | 0.476
O=C(O)Cc1cccc(OCCCN(Cc2cccc(C(F)(F)F)c2Cl)CC(c2ccccc2)c2ccccc2)c1 | 0.116 | 0.0747 | -0.121 | -0.11 | 0.111 | 0.127 | -0.0348 | -0.224 | 0.0962 | 0.115 | 0.0874 | -0.0108 | 0.667 | 0.512 | 0.515 | 0.524 | 0.0517 | 0.0894 | 0.143 | 0.142 | 0.162 | 0.224 | 0.223 | 0.228 | 0.667 | 0.666 | 0.678 | 0.677 | 0.86 | 0.858 | 0.874 | 0.893
O=C(NCCCNc1nc(Nc2cccc(NC(=O)N3CCCC3)c2)ncc1I)c1cccs1 | 0.201 | 0.14 | 0.0194 | 0.047 | 0.0736 | 0.137 | 0.35 | 0.462 | 0.342 | 0.272 | 0.262 | 0.207 | 0.339 | 0.317 | 0.346 | 0.36 | 0.198 | 0.238 | 0.304 | 0.353 | 0.223 | 0.302 | 0.491 | 0.618 | 0.795 | 0.787 | 0.812 | 0.838 | 0.547 | 0.558 | 0.603 | 0.64
